# In ChEMBL document CHEMBL1157539, “Thousands of chemical starting points for antimalarial lead identification” (Nature, 2010):
# What was measured:
# Type in all cases: functional
# Plasmodium falciparum [1] = experiment: GSK_TCMDC: Inhibition of Plasmodium falciparum 3D7 in whole red blood cells, using parasite LDH activity as an index of growth. Test compounds present at 2uM
# Plasmodium falciparum [2] = experiment: GSK_TCMDC: Inhibition of Plasmodium falciparum Dd2 in whole red blood cells, using parasite LDH activity as an index of growth. Test compounds present at 2uM
# HepG2 = experiment: GSK_TCMDC: Percent inhibition of human HepG2 cell line. Test compounds present at 10uM.
smiles,measurement,setting,value
CN1CCN(CC2(Nc3nccc(NCc4ccc(Cl)cc4Cl)n3)CCCCC2)CC1,Inhibition,Plasmodium falciparum [1],98%
same,Inhibition,Plasmodium falciparum [2],58%
same,Inhibition,HepG2,98%
O=C(NC1CC1)c1cnc(N2CCCC(c3ccccc3)C2)c(Cl)c1.O=C(O)C(F)(F)F (stereo not drawn),Inhibition,Plasmodium falciparum [1],95%
same,Inhibition,Plasmodium falciparum [2],94%
same,Inhibition,HepG2,6%
COc1ccc2ccc(F)c(CC(=O)N3CCOC(CNCc4cccc(-c5ccc(F)cc5)n4)C3)c2n1 (stereo not drawn),Inhibition,Plasmodium falciparum [1],92%
same,Inhibition,Plasmodium falciparum [2],1%
same,Inhibition,HepG2,5%
CCCN(CCCN(CCCN(CCC)C(C)C)c1cc(C)nc(Nc2ccc(Cl)cc2)n1)C(C)C.O=C(O)C(=O)O,Inhibition,Plasmodium falciparum [1],100%
same,Inhibition,Plasmodium falciparum [2],99%
same,Inhibition,HepG2,39%
CC(C)C(NC(=O)Cc1cccc2ccccc12)C(=O)Nc1cccc(C#N)c1 (stereo not drawn),Inhibition,Plasmodium falciparum [1],92%
same,Inhibition,Plasmodium falciparum [2],91%
same,Inhibition,HepG2,0%
O=C(NC1CCCCC1)N(Cc1ccc(-c2cccc(CNCc3ccc4c(c3)OCO4)c2)cc1)C1CCN(Cc2ccccc2)CC1.O=C(O)C(F)(F)F,Inhibition,Plasmodium falciparum [1],100%
same,Inhibition,Plasmodium falciparum [2],72%
same,Inhibition,HepG2,23%
CCN(CCCN1CCCCC1)c1cc(C)nc(Nc2ccc(C)cc2)n1.O=C(O)C(F)(F)F,Inhibition,Plasmodium falciparum [1],100%
same,Inhibition,Plasmodium falciparum [2],10%
same,Inhibition,HepG2,17%
CS(=O)(=O)NCCCNCc1cccc(-c2ccc(-c3nc4ccccc4[nH]3)s2)c1.O=C(O)C(F)(F)F,Inhibition,Plasmodium falciparum [1],90%
same,Inhibition,Plasmodium falciparum [2],0%
same,Inhibition,HepG2,24%
FC(F)(F)c1cccc(N=C(S)NN=Cc2ccccn2)c1,Inhibition,Plasmodium falciparum [1],100%
same,Inhibition,Plasmodium falciparum [2],99%
same,Inhibition,HepG2,29%
Br.C[C@@H](COc1ccc(-c2ccccc2)cc1)CON1C(N)=NC(N)=NC1(C)C,Inhibition,Plasmodium falciparum [1],96%
same,Inhibition,Plasmodium falciparum [2],96%
same,Inhibition,HepG2,62%
O=C(NCCCCN1CCC(c2ccc3ccccc3c2)CC1)c1ccc(NC(=O)c2ccc(Cl)cc2)cc1,Inhibition,Plasmodium falciparum [1],100%
same,Inhibition,Plasmodium falciparum [2],93%
same,Inhibition,HepG2,24%
O=C(Nc1cccc(-c2ccc(CN3CCCC3)cc2)c1)c1cccc(Cl)c1.O=C(O)C(F)(F)F,Inhibition,Plasmodium falciparum [1],100%
same,Inhibition,Plasmodium falciparum [2],61%
same,Inhibition,HepG2,32%
O=C(/C=C/c1ccc(Cl)c(Cl)c1)N1CCCC(CCCN2CCC(c3c[nH]c4ccccc34)CC2)C1 (stereo not drawn),Inhibition,Plasmodium falciparum [1],89%
same,Inhibition,Plasmodium falciparum [2],15%
same,Inhibition,HepG2,30%
Cc1ccc(NC(=O)c2ccc(NCCCN3CC(C)CC(C)C3)c([N+](=O)[O-])c2)cc1F (stereo not drawn),Inhibition,Plasmodium falciparum [1],100%
same,Inhibition,Plasmodium falciparum [2],85%
same,Inhibition,HepG2,18%
COc1ccc2nccc([C@@H](O)CN3CCC(NCc4ccc5c(c4)NC(=O)CS5)CC3)c2n1.O=C(O)C(=O)O,Inhibition,Plasmodium falciparum [1],100%
same,Inhibition,Plasmodium falciparum [2],34%
same,Inhibition,HepG2,1%
CC(C)NCc1ccc(-c2ccc(CN3CCCC(c4ccccc4)C3)cc2)c(C(=O)NCC2CCCCC2)c1.O=C(O)C(F)(F)F (stereo not drawn),Inhibition,Plasmodium falciparum [1],97%
same,Inhibition,Plasmodium falciparum [2],53%
same,Inhibition,HepG2,79%
CCNc1cc(C(=O)NC(Cc2ccccc2)C(O)CNC2CCSCC2)cc(N2CCCC2=O)c1 (stereo not drawn),Inhibition,Plasmodium falciparum [1],99%
same,Inhibition,Plasmodium falciparum [2],98%
same,Inhibition,HepG2,0%
CC(=O)c1c[nH]c(C(=O)Nc2ccc(-c3cn4ccccc4n3)cc2)c1,Inhibition,Plasmodium falciparum [1],98%
same,Inhibition,Plasmodium falciparum [2],95%
same,Inhibition,HepG2,20%
O=C(Nc1ccc(OC2CCN(Cc3ccsc3)CC2)c(Cl)c1)c1ccc(F)cc1.O=C(O)C(F)(F)F,Inhibition,Plasmodium falciparum [1],98%
same,Inhibition,Plasmodium falciparum [2],83%
same,Inhibition,HepG2,31%
COc1ccc(NC(=O)Nc2cc(C)nc3cccnc23)cc1Cn1ccnc1,Inhibition,Plasmodium falciparum [1],100%
same,Inhibition,Plasmodium falciparum [2],41%
same,Inhibition,HepG2,12%
N#Cc1ccc(-c2ccc(C(=O)NCCCCN3CCC(c4cc(Br)c5c(c4OCC(N)=O)CCCC5)CC3)cc2)cc1,Inhibition,Plasmodium falciparum [1],100%
same,Inhibition,Plasmodium falciparum [2],89%
same,Inhibition,HepG2,23%
Oc1ccc(C=NNC(S)=Nc2cccc3ccccc23)c(O)c1,Inhibition,Plasmodium falciparum [1],89%
same,Inhibition,Plasmodium falciparum [2],72%
same,Inhibition,HepG2,8%
Cl.N=C(N)c1ccc(NC(=O)Cc2nc3cc(C(=N)N)ccc3[nH]2)cc1,Inhibition,Plasmodium falciparum [1],87%
same,Inhibition,Plasmodium falciparum [2],81%
same,Inhibition,HepG2,4%
COc1cccc2c(NN=Cc3cccc(Cl)c3)cc(C)nc12,Inhibition,Plasmodium falciparum [1],100%
same,Inhibition,Plasmodium falciparum [2],75%
same,Inhibition,HepG2,3%
CN(C)c1ccc(C=Cc2ccc3ccccc3n2)c(Cl)c1,Inhibition,Plasmodium falciparum [1],94%
same,Inhibition,Plasmodium falciparum [2],95%
same,Inhibition,HepG2,59%
O=C1NC(C(=O)Nc2ccccc2)C(c2ccccc2)S1 (stereo not drawn),Inhibition,Plasmodium falciparum [1],95%
same,Inhibition,Plasmodium falciparum [2],99%
same,Inhibition,HepG2,0%
O=C(COc1ccccc1Cc1ccccc1)Nc1cc(Cl)ccc1-n1cncn1,Inhibition,Plasmodium falciparum [1],92%
same,Inhibition,Plasmodium falciparum [2],93%
same,Inhibition,HepG2,5%
O=C(Nc1ccc(OC2CCN(Cc3ccc(F)cc3)CC2)c(Cl)c1)c1ccoc1.O=C(O)C(F)(F)F,Inhibition,Plasmodium falciparum [1],89%
same,Inhibition,Plasmodium falciparum [2],90%
same,Inhibition,HepG2,0%
COc1ccccc1/C=C/C(=O)N(C)C1CCN(CCCCCNC(=O)/C=C/c2ccc(Cl)c(Cl)c2)C1 (stereo not drawn),Inhibition,Plasmodium falciparum [1],94%
same,Inhibition,Plasmodium falciparum [2],14%
same,Inhibition,HepG2,10%
NS(=O)(=O)NCCCN1CCN(c2ccccc2)CC1,Inhibition,Plasmodium falciparum [1],90%
same,Inhibition,Plasmodium falciparum [2],73%
same,Inhibition,HepG2,2%
c1ccc2c(NCCc3c[nH]cn3)c3ccccc3nc2c1,Inhibition,Plasmodium falciparum [1],91%
same,Inhibition,Plasmodium falciparum [2],0%
same,Inhibition,HepG2,20%
Cc1cc(-c2cccc3c(NC(=O)N4CCc5cc6nccc(N7CCN8CCC[C@H]8C7)c6cc54)cccc23)cc(C)n1.Cl,Inhibition,Plasmodium falciparum [1],100%
same,Inhibition,Plasmodium falciparum [2],100%
same,Inhibition,HepG2,12%
Cl.N#Cc1ccc2c(c1)CCN(CCC1CCC(Nc3ncnc4ccccc34)CC1)C2 (stereo not drawn),Inhibition,Plasmodium falciparum [1],100%
same,Inhibition,Plasmodium falciparum [2],96%
same,Inhibition,HepG2,65%
CCOC(=O)c1cc(C(=O)OC)c2ccccn12,Inhibition,Plasmodium falciparum [1],97%
same,Inhibition,Plasmodium falciparum [2],2%
same,Inhibition,HepG2,44%
Cc1ccc(Cl)cc1N1CCN(CCCNC(=O)C2CCN(c3nc4ccccc4[nH]3)CC2)CC1,Inhibition,Plasmodium falciparum [1],88%
same,Inhibition,Plasmodium falciparum [2],0%
same,Inhibition,HepG2,41%
NCCc1cccc(-c2cnc3[nH]cc(-c4ccc(C(=O)O)cc4)c3c2)c1.O=C(O)C(F)(F)F,Inhibition,Plasmodium falciparum [1],99%
same,Inhibition,Plasmodium falciparum [2],98%
same,Inhibition,HepG2,4%
COc1ccc(NC(=O)Nc2ccc(-c3ccncc3)c(Cl)c2)cc1N1CCN(C)CC1,Inhibition,Plasmodium falciparum [1],98%
same,Inhibition,Plasmodium falciparum [2],62%
same,Inhibition,HepG2,19%
CCCCCN1CCCCC(NS(=O)(=O)c2ccc(C(=O)Nc3cccc(C(F)(F)F)c3)cc2)C1.O=C(O)C(F)(F)F (stereo not drawn),Inhibition,Plasmodium falciparum [1],93%
same,Inhibition,Plasmodium falciparum [2],2%
same,Inhibition,HepG2,14%
Cc1ccc(C(=O)Nc2ccc(Cl)c(N3CCN(CCc4ccccc4)CC3)c2)cc1.O=C(O)C(F)(F)F,Inhibition,Plasmodium falciparum [1],90%
same,Inhibition,Plasmodium falciparum [2],14%
same,Inhibition,HepG2,17%
COc1ccc(-c2nnc(Sc3ccc(C#N)c([N+](=O)[O-])c3)n2CCC(C)C)cc1,Inhibition,Plasmodium falciparum [1],89%
same,Inhibition,Plasmodium falciparum [2],53%
same,Inhibition,HepG2,15%
Cn1cnc2c(SCc3ccccc3OCc3ccccc3)ncnc21,Inhibition,Plasmodium falciparum [1],86%
same,Inhibition,Plasmodium falciparum [2],34%
same,Inhibition,HepG2,6%
O=C(NCC1CCN(CCN2CCc3ccc4c(c3C2)OCO4)CC1)c1ccc(-c2ccc(C(F)(F)F)cc2)cc1,Inhibition,Plasmodium falciparum [1],93%
same,Inhibition,Plasmodium falciparum [2],34%
same,Inhibition,HepG2,66%
COc1ccc2nccc([C@@H](O)CN3CCC(NC(=O)c4ccc(Cl)c([N+](=O)[O-])c4)CC3)c2c1,Inhibition,Plasmodium falciparum [1],88%
same,Inhibition,Plasmodium falciparum [2],43%
same,Inhibition,HepG2,14%
COC(=O)c1cccc(CNCc2ccc(-c3ccc(-c4nc5cccc(C)c5[nH]4)s3)cc2)c1.O=C(O)C(F)(F)F,Inhibition,Plasmodium falciparum [1],100%
same,Inhibition,Plasmodium falciparum [2],64%
same,Inhibition,HepG2,3%
O=C(Nc1ccc(F)c([N+](=O)[O-])c1)Nc1cc(C(F)(F)F)ccc1Cl,Inhibition,Plasmodium falciparum [1],100%
same,Inhibition,Plasmodium falciparum [2],86%
same,Inhibition,HepG2,5%
O=c1cc(NCCCNCc2cccc(OC(F)(F)C(F)F)c2)[nH]c2ccccc12,Inhibition,Plasmodium falciparum [1],81%
same,Inhibition,Plasmodium falciparum [2],7%
same,Inhibition,HepG2,6%
